Consider seven compounds from PubChem BioAssay (NCATS).

The target in assay [1] is Lysosomal acid glucosylceramidase (Homo sapiens) (UniProt P04062). Put plainly: Glucocerebrosidase-p2 (AID 348; in the data active = potency below about 10 µM; also: potency is read from the fitted curve at half-maximal effect). Conditions: purified GBA, blue fluorogenic substrate, 40 min. A digest of the protocol: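 Compounds titrated from 0.6 nM upwards against 0.2 nM enzyme in pH 5.9 citric acid/KH2PO4, taurocholate, tween-20; blue fluorogenic substrate 80 uM, 40 min room temperature, stopped and read Ex 365/Em 440 for AC50.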

Assay [2] addresses Cytochrome P450 1A2 (Homo sapiens) (UniProt P05177). Description: p450-cyp1a2 (AID 410; calls by dose curve; also: potency is read from the fitted curve at half-maximal effect;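 as to activity change, negative = inhibition: -100% = full effect of reference inhibitor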). A digest of the protocol: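 Luminescent readout of luciferin formed from Luciferin-ME by human CYP1A2; data normalized against complete inhibition by 57 uM furafylline. Enzyme 20nM, substrate 100uM at Km, 100mM KPO4 buffer, 60 min reaction at room temperature.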
Assay [3] is described as follows: Stat Signaling Pathway (AID 446; active = well fitted curve in either direction with a large enough effect, not every such curve was filed as active;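 also: ME-180 cervical cancer cells given 40 pM IL-6 alongside compound; SIE-controlled beta-lactamase reporter measured as 460/530 nm FRET emission ratio; % is scaled to controls: 0 for no effect and ±100 for the full control effect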). Conditions: ME-180 SIE beta-lactamase reporter, IL-6 stimulated, 5 h; at 7.69 µM (top of the series) unless noted. The essentials: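 ME-180 cells carrying a SIE-driven beta-lactamase reporter are stimulated with 40 pM IL-6 for 5 h at 37C in the presence of compound. The 460/530 nm FRET substrate ratio is read after 2.5 h at RT. Data are normalised to 300 pM IL-6 and to 125 nM JAK inhibitor controls.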

Assay [4] addresses Glucocorticoid receptor (Homo sapiens) (UniProt P04150). Put plainly: GR-GFP Redistribution (AID 450;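 active = compounds whose dose series gives a full or clear partial fitted curve of increased nuclear translocation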; also: potency is read from the fitted curve at half-maximal effect). Conditions: U2OS GR-GFP nuclear translocation, laser cytometry, 2 h.
Assay [5] shares this target. Put plainly: GR-EFC Redistribution (AID 451; calls by dose curve; also: potency is read from the fitted curve at half-maximal effect). Conditions: CHO-K1 GR-EFC translocation, beta-gal luminescence, 2 h. A digest of the protocol: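 Translocation of GR-ED fusion to nuclear EA restores b-gal, read by luminescence after 1 h room-temperature detection. Engineered CHO-K1 biosensor cells, 1,000/well, exposed 2 h at 37 C to titrations up to 46 uM final.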
Assay [6] has as its target Mitogen-activated protein kinase 10 (Mus musculus) (UniProt Q61831). Description: JNK3 AlphaScreen Assay (AID 530; active = well fitted curve in either direction with a large enough effect, not every such curve was filed as active;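 also: kinase came from lysate of stimulated human HepG2 cells; signal reports phosphorylation of biotinylated GST-cJun 1-79 at Ser73 with 10 µM ATP; % is scaled to controls: 0 for no effect and ±100 for the full control effect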). A digest of the protocol:
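Compound titrations were preincubated 15 minutes at room temperature with substrate, antibody and pre-activated JNK3-containing HepG2 lysate. Reactions were started with 10 uM ATP and stopped with EDTA-containing bead buffer for AlphaScreen detection.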

In assay [7] the target is Cytochrome P450 3A4 (Homo sapiens) (UniProt P08684). Put plainly: qHTS Assay for Activators of Cytochrome P450 3A4 (AID 885). Also: nearly all actives have a fitted effect of over 65% in size. The essentials:
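Human CYP3A4 (20 nM) with Luciferin-PPXE at 25 uM (its KM) in 200 mM KPO4; 10 min compound preincubation, then NADPH regeneration and 60 min reaction at RT. Luciferin read by luminescence; normalized to 57 uM ketoconazole full inhibition.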
(In qHTS, concentration-response curves come from the screen itself.)

The target in assay [8] is Dual specificity protein kinase CLK4 (Homo sapiens) (UniProt Q9HAZ1). Description: qHTS Assay for Inhibitors of CDC-like Kinase 4 (ADP-FP Assay) (AID 1795). Also: % is scaled to controls: 0 for no effect and ±100 for the full control effect; nearly all actives have a fitted effect of over 60% in size. The essentials:
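Recombinant human Clk4 (6.25 nM) phosphorylated RS repeat peptide (100 uM) with 1 uM ATP in Tris pH 7.5/MgCl2/EGTA/DTT/Triton buffer for one hour. ADP was quantified by Transcreener competitive fluorescence polarization against an ADP calibration curve.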

The nature of assay [9]: Primary qHTS for small molecule stabilizers of the endoplasmic reticulum resident proteome: Secreted ER Calcium Modulated Protein (SERCaMP) assay (AID 1508630). Also: % is scaled to controls: 0 for no effect and ±100 for the full control effect. The essentials: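 GLuc-SERCaMP-expressing SH-SY5Y cells, pretreated 16 h with compound, are challenged with thapsigargin to empty ER calcium stores; after 4 h, coelenterazine is added directly to the medium and luminescence is imaged.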

The target of assay [10] is Rap guanine nucleotide exchange factor 3 (Homo sapiens) (UniProt O95398). Put plainly: Confirmatory qHTS for antagonist of cAMP-regulated guanine nucleotide exchange factor 3 (EPAC1) (AID 1645880).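 Also: plate controls were DMSO only for no effect and full effect of the ATA control for full effect; nearly all actives have a fitted effect of over 55% in size.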 The essentials:
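Nucleotide exchange uses 100 nM EPAC1, 250 nM RAP1B-BODIPY-GDP and 50 uM GDP, with compounds in a concentration-titration series. After 5 min at room temperature, fluorescence (480 nm ex/540 nm em) is read every 5 min for 30 min. Data are normalized to control ATA and DMSO.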

The target is the same in assay [11]. Put plainly: Confirmatory qHTS for agonist of cAMP-regulated guanine nucleotide exchange factor 3 (EPAC1) (AID 1645881).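 Also: EPAC1 catalysed release of BODIPY-GDP from Rap1B seen as fluorescence loss; 100% = effect of cAMP agonist control; nearly all actives have a fitted effect of over 75% in size.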
Assay [12] has as its target Rap guanine nucleotide exchange factor 4 (Homo sapiens) (UniProt Q8WZA2). Description: Confirmatory qHTS for antagonist of cAMP-regulated guanine nucleotide exchange factor 4 (EPAC2) (AID 1645885). Also: nearly all actives have a fitted effect of over 25% in size. Also: potency is read from the fitted curve at half-maximal effect.
Assay [13] deals with 3',5'-cyclic-AMP phosphodiesterase 4B (Homo sapiens) (UniProt Q07343). Put plainly: qHTS Assay for Inhibitors of PDE-IV (AID 607; active = well fitted activation curve with a large enough effect in the main read-out, with a control signal flat, not every such curve was filed as active; also: % of control where 0% means no effect). A digest of the protocol:
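HEK293 ACTOne cells with CNG channel (1000/well), endogenous PDE4; membrane potential dye, compounds up to 22.9 uM final. Fluorescence Ex 535/Em 590; RO 20-1724 (100 uM final) as reference.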

Assay [14] concerns the target Ubiquitin carboxyl-terminal hydrolase 1 (Homo sapiens) (UniProt O94782). Put plainly: Inhibitors of USP1/UAF1: Pilot qHTS (AID 504865).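 Also: rhodamine fluorescence freed from ubiquitin-rhodamine substrate followed over time; top concentration of the series differs between compounds; % is scaled to controls: 0 for no effect and ±100 for the full control effect; nearly all actives have a fitted effect of over 35% in size.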 The essentials:
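USP1/UAF1 complex (1nM) preincubated with compound 15 min at room temperature, then Ub-Rho substrate (150nM final) added. Fluorescence read kinetically at 480/540 nm, 6 reads every 60 seconds. Buffer: 50mM HEPES pH 7.8, 0.5mM EDTA, 0.1 mg/ml BSA, 1mM TCEP, 0.01% Tween-20.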

Assay [15] concerns the target Rap guanine nucleotide exchange factor 4 (Homo sapiens) (UniProt Q8WZA2). Put plainly: Confirmatory qHTS for agonist of cAMP-regulated guanine nucleotide exchange factor 4 (EPAC2) (AID 1645884).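 Also: nucleotide exchange releases bodipy-GDP from Rap1 and this lowers its fluorescence; nearly all actives have a fitted effect of over 65% in size.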 Also: potency is read from the fitted curve at half-maximal effect.
Assay [16] can be described thus: AP1 Signaling Pathway (AID 357; active = well fitted curve in either direction with a large enough effect, not every such curve was filed as active; also: % is scaled to controls: 0 for no effect and ±100 for the full control effect). Conditions: ME-180 (cervical carcinoma) AP-1-bla reporter, EGF-induced, beta-lactamase ratio, 5 h; at 7.69 µM (top of the series) unless noted. The essentials: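 Read-out was the 460nm/530nm emission ratio (excitation 405nm) after CCF4 loading for 2.5 hours at room temperature. Cells carried an AP-1-driven beta-lactamase reporter, were stimulated with EC50 EGF plus compound for 5 hours, and AC50 values came from titrations.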

Assay [17] is described as follows: NFAT Signaling Pathway (AID 444; active = well fitted curve in either direction with a large enough effect, not every such curve was filed as active). Conditions: Jurkat NFAT-bla M1, carbachol, beta-lactamase ratio, 5 h; at 7.69 µM (top of the series) unless noted. The essentials:
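Read-out: CCF4 FRET ratio (460 nm/530 nm) after 1 h RT dye loading, used for %activity and AC50 from titration series. Cells: Jurkat NFAT-β-lactamase/M1 line, treated with compound plus 1 uM carbachol for 5 h, 37 °C.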

Each structure is given as a SMILES string. A number with no mark means an inactive call. Records with an inconclusive call do not appear. Active and inactive are the calls of the source. Unless noted, calls follow the shape of the dose curve; as a rule, active = well fitted curve in the direction sought with a large enough effect; inconclusive = small, poorly fitted or top-dose-only effect, or another doubt; inactive = no such curve, though single readings can be large; an effect the other way counts as inactive or inconclusive.

Chain of Lysosomal acid glucosylceramidase (Homo sapiens) (P04062 whole entry, looked up): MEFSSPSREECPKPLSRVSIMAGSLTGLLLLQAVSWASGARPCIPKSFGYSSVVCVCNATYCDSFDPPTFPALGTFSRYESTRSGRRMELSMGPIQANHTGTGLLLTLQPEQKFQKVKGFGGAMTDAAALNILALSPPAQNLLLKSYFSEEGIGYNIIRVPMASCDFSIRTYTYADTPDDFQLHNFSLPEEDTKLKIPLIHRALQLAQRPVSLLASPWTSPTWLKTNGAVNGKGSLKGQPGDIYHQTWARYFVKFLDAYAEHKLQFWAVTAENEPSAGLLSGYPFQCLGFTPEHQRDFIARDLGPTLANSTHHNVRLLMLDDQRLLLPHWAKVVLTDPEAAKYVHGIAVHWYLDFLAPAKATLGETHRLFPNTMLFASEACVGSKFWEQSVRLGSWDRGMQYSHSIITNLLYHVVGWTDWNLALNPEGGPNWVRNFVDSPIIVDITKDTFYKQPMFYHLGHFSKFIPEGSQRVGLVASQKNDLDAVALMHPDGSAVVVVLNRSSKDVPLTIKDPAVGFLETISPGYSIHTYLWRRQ
Chain of 3',5'-cyclic-AMP phosphodiesterase 4B (Homo sapiens) (Q07343 whole entry, looked up): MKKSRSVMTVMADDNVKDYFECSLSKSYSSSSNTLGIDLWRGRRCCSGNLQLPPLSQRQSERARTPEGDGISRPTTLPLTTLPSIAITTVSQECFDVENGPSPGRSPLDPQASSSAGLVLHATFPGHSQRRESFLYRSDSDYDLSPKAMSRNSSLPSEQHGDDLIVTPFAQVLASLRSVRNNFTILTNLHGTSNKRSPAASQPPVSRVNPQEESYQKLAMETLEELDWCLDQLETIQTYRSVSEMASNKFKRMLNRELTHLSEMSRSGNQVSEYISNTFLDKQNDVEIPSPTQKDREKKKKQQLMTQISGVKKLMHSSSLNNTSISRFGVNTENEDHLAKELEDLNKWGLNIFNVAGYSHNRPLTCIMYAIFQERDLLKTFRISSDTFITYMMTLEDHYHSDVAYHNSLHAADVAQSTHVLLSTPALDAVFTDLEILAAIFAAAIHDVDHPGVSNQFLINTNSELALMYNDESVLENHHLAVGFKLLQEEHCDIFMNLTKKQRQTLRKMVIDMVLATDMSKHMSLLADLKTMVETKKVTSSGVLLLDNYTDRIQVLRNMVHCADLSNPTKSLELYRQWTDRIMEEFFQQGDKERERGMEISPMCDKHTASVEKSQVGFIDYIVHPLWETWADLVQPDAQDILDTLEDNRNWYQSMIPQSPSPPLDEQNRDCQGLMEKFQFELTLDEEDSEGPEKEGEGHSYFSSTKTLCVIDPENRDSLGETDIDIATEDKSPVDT
Chain of Dual specificity protein kinase CLK4 (Homo sapiens) (Q9HAZ1 whole entry, looked up): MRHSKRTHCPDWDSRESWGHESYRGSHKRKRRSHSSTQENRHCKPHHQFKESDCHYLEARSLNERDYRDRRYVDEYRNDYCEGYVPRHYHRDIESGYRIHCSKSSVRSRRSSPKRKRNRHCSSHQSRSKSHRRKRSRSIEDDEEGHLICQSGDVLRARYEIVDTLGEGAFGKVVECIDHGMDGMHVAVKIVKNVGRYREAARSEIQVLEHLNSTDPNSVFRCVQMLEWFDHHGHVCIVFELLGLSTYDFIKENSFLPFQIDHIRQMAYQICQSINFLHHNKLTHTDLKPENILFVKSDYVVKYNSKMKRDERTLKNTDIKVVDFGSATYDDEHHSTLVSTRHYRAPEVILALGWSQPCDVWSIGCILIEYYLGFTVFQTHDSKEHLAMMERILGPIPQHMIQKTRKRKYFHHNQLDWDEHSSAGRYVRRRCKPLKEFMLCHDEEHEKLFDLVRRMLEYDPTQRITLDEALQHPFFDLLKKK
Chain of Glucocorticoid receptor (Homo sapiens) (P04150 whole entry, looked up, the tested form may be a part): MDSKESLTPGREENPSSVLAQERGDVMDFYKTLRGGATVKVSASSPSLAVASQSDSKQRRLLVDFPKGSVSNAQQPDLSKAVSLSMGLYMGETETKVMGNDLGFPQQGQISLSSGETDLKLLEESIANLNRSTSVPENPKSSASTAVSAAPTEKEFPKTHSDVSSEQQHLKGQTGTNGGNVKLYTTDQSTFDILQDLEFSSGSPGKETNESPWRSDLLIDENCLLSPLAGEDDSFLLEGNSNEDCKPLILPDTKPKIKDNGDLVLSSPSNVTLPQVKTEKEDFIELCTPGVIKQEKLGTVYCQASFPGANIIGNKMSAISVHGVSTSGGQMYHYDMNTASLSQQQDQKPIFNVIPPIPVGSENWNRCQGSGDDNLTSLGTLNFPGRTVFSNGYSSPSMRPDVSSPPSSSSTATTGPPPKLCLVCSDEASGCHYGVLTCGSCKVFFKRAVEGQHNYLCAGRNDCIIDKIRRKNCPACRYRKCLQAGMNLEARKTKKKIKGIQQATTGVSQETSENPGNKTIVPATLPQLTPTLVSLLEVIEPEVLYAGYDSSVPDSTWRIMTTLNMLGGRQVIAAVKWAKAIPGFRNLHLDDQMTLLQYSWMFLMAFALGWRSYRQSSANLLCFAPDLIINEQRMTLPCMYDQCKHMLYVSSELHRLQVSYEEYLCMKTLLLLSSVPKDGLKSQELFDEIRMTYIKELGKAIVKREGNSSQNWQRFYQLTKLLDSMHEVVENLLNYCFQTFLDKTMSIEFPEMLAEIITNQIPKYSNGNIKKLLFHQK
Chain of Cytochrome P450 1A2 (Homo sapiens) (P05177 whole entry, looked up): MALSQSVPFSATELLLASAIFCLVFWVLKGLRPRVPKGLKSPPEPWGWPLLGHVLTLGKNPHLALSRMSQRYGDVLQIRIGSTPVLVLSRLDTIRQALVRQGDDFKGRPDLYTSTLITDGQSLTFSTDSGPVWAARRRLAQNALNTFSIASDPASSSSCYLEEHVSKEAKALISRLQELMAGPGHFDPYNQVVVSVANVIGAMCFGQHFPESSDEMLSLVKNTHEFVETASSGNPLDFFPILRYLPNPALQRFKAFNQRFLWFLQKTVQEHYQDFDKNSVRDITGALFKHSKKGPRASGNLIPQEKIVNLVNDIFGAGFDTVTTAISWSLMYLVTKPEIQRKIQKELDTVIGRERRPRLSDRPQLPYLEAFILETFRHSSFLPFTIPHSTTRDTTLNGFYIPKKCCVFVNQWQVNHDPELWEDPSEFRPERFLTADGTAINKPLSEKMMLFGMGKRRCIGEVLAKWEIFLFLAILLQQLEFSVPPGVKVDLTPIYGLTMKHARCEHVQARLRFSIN
Chain of Rap guanine nucleotide exchange factor 4 (Homo sapiens) (Q8WZA2 whole entry, looked up): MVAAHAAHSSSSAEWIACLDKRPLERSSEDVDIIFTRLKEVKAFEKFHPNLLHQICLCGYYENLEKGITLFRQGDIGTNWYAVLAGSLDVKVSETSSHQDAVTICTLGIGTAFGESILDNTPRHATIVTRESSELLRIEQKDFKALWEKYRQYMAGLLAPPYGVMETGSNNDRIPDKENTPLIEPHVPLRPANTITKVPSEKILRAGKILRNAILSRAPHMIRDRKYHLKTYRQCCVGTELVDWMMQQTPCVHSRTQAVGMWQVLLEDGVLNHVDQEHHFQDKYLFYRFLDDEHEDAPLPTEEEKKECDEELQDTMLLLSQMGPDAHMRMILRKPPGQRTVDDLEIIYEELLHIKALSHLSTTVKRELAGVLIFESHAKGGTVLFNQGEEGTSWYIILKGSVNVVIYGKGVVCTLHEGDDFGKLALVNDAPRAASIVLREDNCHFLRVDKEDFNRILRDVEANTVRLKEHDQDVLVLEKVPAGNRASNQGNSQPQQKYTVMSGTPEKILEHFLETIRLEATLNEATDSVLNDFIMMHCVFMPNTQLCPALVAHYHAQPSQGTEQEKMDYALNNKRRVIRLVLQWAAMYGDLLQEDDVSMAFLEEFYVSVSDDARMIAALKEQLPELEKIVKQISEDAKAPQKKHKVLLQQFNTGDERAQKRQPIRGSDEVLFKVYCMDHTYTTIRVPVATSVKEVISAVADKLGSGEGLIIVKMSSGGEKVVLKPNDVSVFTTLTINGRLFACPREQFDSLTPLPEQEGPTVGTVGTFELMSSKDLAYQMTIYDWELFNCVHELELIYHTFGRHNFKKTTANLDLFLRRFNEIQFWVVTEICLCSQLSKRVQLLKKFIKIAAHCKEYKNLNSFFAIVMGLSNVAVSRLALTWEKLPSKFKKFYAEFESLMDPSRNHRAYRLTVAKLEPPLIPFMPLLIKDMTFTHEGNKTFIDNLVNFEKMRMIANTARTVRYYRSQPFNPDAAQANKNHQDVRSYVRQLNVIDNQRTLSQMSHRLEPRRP
Chain of Rap guanine nucleotide exchange factor 3 (Homo sapiens) (O95398 whole entry, looked up): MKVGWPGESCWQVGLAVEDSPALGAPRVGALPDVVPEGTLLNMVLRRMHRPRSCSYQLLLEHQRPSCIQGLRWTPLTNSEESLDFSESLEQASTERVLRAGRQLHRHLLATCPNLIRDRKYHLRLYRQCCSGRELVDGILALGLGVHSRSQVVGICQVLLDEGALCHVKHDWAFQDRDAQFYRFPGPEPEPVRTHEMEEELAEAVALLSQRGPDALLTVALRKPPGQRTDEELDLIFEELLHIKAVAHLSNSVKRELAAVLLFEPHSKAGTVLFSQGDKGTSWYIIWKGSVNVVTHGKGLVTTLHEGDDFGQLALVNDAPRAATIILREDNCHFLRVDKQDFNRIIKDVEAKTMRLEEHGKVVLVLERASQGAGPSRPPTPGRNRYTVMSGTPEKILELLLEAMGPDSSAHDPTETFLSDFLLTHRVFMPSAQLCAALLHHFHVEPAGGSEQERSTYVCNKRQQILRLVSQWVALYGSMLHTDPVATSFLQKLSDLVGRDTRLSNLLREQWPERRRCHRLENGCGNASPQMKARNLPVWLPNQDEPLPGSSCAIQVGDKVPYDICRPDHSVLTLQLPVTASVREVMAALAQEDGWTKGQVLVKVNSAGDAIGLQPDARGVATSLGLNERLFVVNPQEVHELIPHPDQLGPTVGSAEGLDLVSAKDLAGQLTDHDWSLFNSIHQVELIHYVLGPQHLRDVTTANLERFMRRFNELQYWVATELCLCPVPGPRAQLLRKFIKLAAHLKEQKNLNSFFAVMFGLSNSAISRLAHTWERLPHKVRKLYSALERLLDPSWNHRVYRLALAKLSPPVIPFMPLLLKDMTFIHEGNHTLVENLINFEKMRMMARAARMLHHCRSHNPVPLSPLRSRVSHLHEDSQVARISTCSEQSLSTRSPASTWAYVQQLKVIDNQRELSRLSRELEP

On to `COc1ccccc1CNc1nc(-c2cccc(C#N)c2)nc2ccccc12`, for which the Potency in assay [1] was greater than 11.4 µM; in assay [2], 1.26 µM (active); in [4], greater than 46 µM; in [5], greater than 46 µM. Further, the activity, negative = inhibition in [3] is -22%. In addition, the Potency entry in assay [6], in assay [7], in assay [8], in [10], in assay [11] and in assay [12] was “inactive” throughout. Further, the result in [9] was inactive.
With `COc1ccc(-c2nc3cnc(Nc4cccc(OC)c4)nc3n(Cc3cccs3)c2=O)cc1`, the Potency is greater than 11.4 µM in assay [1], greater than 9.22 µM in assay [4], greater than 46 µM in assay [5] and 44.1 µM (active) in assay [12]. For the same compound, the Potency result in assay [2], in assay [6], in assay [13], in assay [7], in [8] and in [14] was “inactive” in each case. The Potency entry in [11] and in assay [15] was “inactive” each time. In addition, the result in [9] was inactive.
With `COc1cc(/C=C\c2ccc(OC)cc2OC)cc(OC)c1`, the Potency was 0.794 µM (active) in [2], greater than 46 µM in assay [4] and greater than 46 µM in [5]. Also, the Potency entry in assay [13], in [7], in assay [10], in assay [11] and in assay [15] was “inactive” in each case. Further, in assay [9], the result was inactive.
In the case of `COCCn1c(=O)c(-c2cccs2)nc2cnc(N3CCOCC3)nc21`, the Potency in [1] is greater than 11.4 µM; in assay [4], greater than 9.22 µM; in assay [5] it was greater than 46 µM. For the same compound, the activity change, negative = inhibition was -6.06% in [16] and 2.93% in [17]. In assay [3], the activity, negative = inhibition was -8.84%. Moreover, the Potency entry in assay [6], in assay [8], in assay [14], in assay [10] and in [12] was “inactive” in each case. For the same compound, the outcome in assay [9] was inactive.
In the case of `O=C(c1cccc(F)c1)N1CCC2(CCCN(c3cccc(-c4ccccc4)c3)C2)CC1`, the figures for the Potency in assay [1], in assay [2] and in [5] were greater than 11.4 µM, 15.8 µM (active) and greater than 46 µM, respectively. The activity change, negative = inhibition in assay [16] is 11.6%; in assay [17], -6.68%. Further, the activity, negative = inhibition in [3] is 7.29%. In addition, the Potency entry in [6], in [13], in assay [7], in assay [10], in assay [11] and in [15] was “inactive” in each case. Further, in [12], the Potency result was “inactive”. In [9], the result was inactive.
`COc1ccc(CNc2ncncc2-c2ccccc2C)c(OC)c1`: the results for the Potency in [1], in assay [2] and in [5] were greater than 11.4 µM, 10 µM (active) and greater than 46 µM, respectively. Moreover, the activity change, negative = inhibition in assay [17] was 5.66%. Besides, in assay [3], the activity, negative = inhibition was -4.15%. In addition, the Potency result in [6], in [13], in assay [7], in assay [8], in assay [14] and in assay [10] was “inactive” throughout. The Potency entry in assay [11] and in assay [15] was “inactive” in each case. Further, in assay [9], the outcome was inactive.
With `N#CCCn1c(=O)c(-c2ccc(Cl)cc2)nc2cnc(Nc3ccccc3)nc21`, the Potency in assay [1] was greater than 11.4 µM; in assay [4], greater than 9.22 µM; in assay [5], greater than 46 µM; in assay [15] it was 79.3 µM (active). Besides, in assay [16], the activity change, negative = inhibition was -28%. Further, in [3], the activity, negative = inhibition was -24.6%. Also, the Potency result in assay [6], in [13], in assay [8], in assay [14], in assay [10] and in assay [12] was “inactive” each time. For the same compound, the result in [9] was inactive.
